35 compounds from PubChem BioAssay (EPA / NIEHS) can be followed below.

Structures are written as SMILES. Active and inactive are the calls of the source. Rule for the calls: active = hit-call score of the fitted dose curve at least 0.9, where 1 is the maximum; inactive = score below 0.9.

Read-out in one experiment: Forkhead box O3 (FOXO3), FOXO3 (gene 2309)
In words: LTEA_HepaRG_FOXO3: Life Technologies and Expression Analysis (LTEA) Assay for Forkhead box O3 (FOXO3) using HepaRG (AID 2283459). To be noted: mRNA level, 48 h; actives raise or lower the signal. The procedure, abridged: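 Gene-expression endpoint: FOXO3 transcript level by qRT-PCR in HepaRG cultures treated 48 h with chemicals up to 100 uM (half-log, 0.5% DMSO vehicle).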
Take `COc1cccc(C(=O)NN(C(=O)c2cc(C)cc(C)c2)C(C)(C)C)c1C`: the result was inactive.

`O=C(O)c1cc(Oc2ccc(C(F)(F)F)cc2Cl)ccc1[N+](=O)[O-]`: the result was inactive.

With `Cc1cc(C2CC2)nc(Nc2ccccc2)n1`, the outcome was inactive.

Regarding `CNC(=O)Oc1cccc2c1OC(C)(C)O2`, the outcome was inactive.

As for `CC(C1CC1)C(O)(Cn1cncn1)c1ccc(Cl)cc1` (stereo not given), the call was inactive.

Regarding `CSc1nnc(C(C)(C)C)c(=O)n1N`, the call was inactive.

For `CCCOCC(=Nc1ccc(Cl)cc1C(F)(F)F)n1ccnc1`, the AC50 (in general, the concentration giving half of the maximal activity seen) is 40 µM (active).

`COP(=O)(NC(C)=O)SC` (stereo not given): the outcome was inactive.

In the case of `CCOC(=O)COc1cc(-c2nn(C)c(OC(F)F)c2Cl)c(F)cc1Cl`, the compound was classed as inactive.

With `CN(C)C(=O)Nc1cccc(C(F)(F)F)c1`, the compound was called inactive.

As for `Nc1nc(N)nc(NC2CC2)n1`, the compound was called inactive.

As to `CN(C)NC(=O)CCC(=O)O`, the compound was called inactive.

Take `CNC(=O)ON=C(SC)C(=O)N(C)C`: the compound was called inactive.

With `CCc1cccc(C)c1N(C(=O)CCl)C(C)COC` (stereo not given), the compound was called inactive.

`CCOP(=S)(OCC)Oc1ccc2c(C)c(Cl)c(=O)oc2c1`: the outcome was inactive.

On to `CNc1cnn(-c2cccc(C(F)(F)F)c2)c(=O)c1Cl`, for which the AC50 was 31.1 µM (active).

In the case of `CC(C)[C@H](C(=O)O[C@H](C#N)c1cccc(Oc2ccccc2)c1)c1ccc(Cl)cc1`, the call was inactive.

As to `COc1ccc(C(=CC(=O)N2CCOCC2)c2ccc(Cl)cc2)cc1OC`, the compound was called inactive.

For the compound `CCOP(=O)(NC(C)C)Oc1ccc(SC)c(C)c1` (stereo not given), the result was inactive.

Regarding `CSc1nc(NC(C)C)nc(NC(C)C)n1`, the result was inactive.

Consider `CC1(C(=O)Nc2ccc(O)c(Cl)c2Cl)CCCCC1`, for which the compound was called inactive.

With `CCNc1nc(Cl)nc(NC(C)(C)C#N)n1`, the call was inactive.

For `CNC(=O)ON=C(C)SC`, the result was inactive.

For the compound `Nc1c(Cl)cc([N+](=O)[O-])cc1Cl`, the AC50 is 7.33 µM (active).

In the case of `CC(COc1ccc(Oc2ccccc2)cc1)Oc1ccccn1` (stereo not given), the call was inactive.

As to `C#CC(C)(C)NC(=O)c1cc(Cl)cc(Cl)c1`, the call was inactive.

With `CCCSP(=O)(OCC)Oc1ccc(Br)cc1Cl` (stereo not given), the compound was classed as inactive.

Turning to `FC(F)C(F)(F)OCC(Cn1cncn1)c1ccc(Cl)cc1Cl` (stereo not given), the result was inactive.

For `C[Si](Cn1cncn1)(c1ccc(F)cc1)c1ccc(F)cc1`, the result was inactive.

For the compound `CCOP(=S)(OCC)Oc1cc(C)nc(C(C)C)n1`, the call was inactive.

As for `CCCCN(CC)c1c([N+](=O)[O-])cc(C(F)(F)F)cc1[N+](=O)[O-]`, the call was inactive.

For the compound `C#CCC1=C(C)C(OC(=O)C2C(C=C(C)C)C2(C)C)CC1=O` (stereo not given), the compound was called inactive.

For the compound `CCOP(=S)(OCC)Oc1ccc([N+](=O)[O-])cc1`, the result was inactive.

In the case of `CCCSP(=O)(OCC)SCCC`, the compound was classed as inactive.

Turning to `Cc1ccn2nc(S(=O)(=O)Nc3c(F)cccc3F)nc2n1`, the outcome was inactive.

Read-out in another experiment: ABC Transporter (ABCB1), ABCB1 (gene 5243)
Nature of the experiment: LTEA_HepaRG_ABCB1: Life Technologies and Expression Analysis (LTEA) Assay for ABC Transporter (ABCB1) using HepaRG (AID 2283460). To be noted: mRNA level, 48 h; actives raise or lower the signal. The method in brief: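 Human liver HepaRG line treated 48 h with up to 100 uM compound (eight half-log points, 0.5% DMSO); ABCB1 mRNA change fitted bidirectionally against DMSO controls.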
As for `COc1cccc(C(=O)NN(C(=O)c2cc(C)cc(C)c2)C(C)(C)C)c1C`, the AC50 is 4.33 µM (active).

As for `O=C(O)c1cc(Oc2ccc(C(F)(F)F)cc2Cl)ccc1[N+](=O)[O-]`, the AC50 is 50 µM (active).

As for `Cc1cc(C2CC2)nc(Nc2ccccc2)n1`, the result was inactive.

On to `CNC(=O)Oc1cccc2c1OC(C)(C)O2`, for which the call was inactive.

In the case of `CC(C1CC1)C(O)(Cn1cncn1)c1ccc(Cl)cc1` (stereo not given), the half-maximal activity concentration (AC50) was 13.1 µM (active).

With `CSc1nnc(C(C)(C)C)c(=O)n1N`, the result was inactive.

Take `CCCOCC(=Nc1ccc(Cl)cc1C(F)(F)F)n1ccnc1`: the AC50 is 80.5 µM (active).

For the compound `COP(=O)(NC(C)=O)SC` (stereo not given), the compound was classed as inactive.

`CCOC(=O)COc1cc(-c2nn(C)c(OC(F)F)c2Cl)c(F)cc1Cl`: the AC50 was 34.3 µM (active).

Take `CN(C)C(=O)Nc1cccc(C(F)(F)F)c1`: the outcome was inactive.

As to `Nc1nc(N)nc(NC2CC2)n1`, the outcome was inactive.

On to `CN(C)NC(=O)CCC(=O)O`, for which the compound was classed as inactive.

Turning to `CNC(=O)ON=C(SC)C(=O)N(C)C`, the outcome was inactive.

`CCc1cccc(C)c1N(C(=O)CCl)C(C)COC` (stereo not given): the compound was called inactive.

For the compound `CCOP(=S)(OCC)Oc1ccc2c(C)c(Cl)c(=O)oc2c1`, the AC50 is 12.9 µM (active).

Turning to `CNc1cnn(-c2cccc(C(F)(F)F)c2)c(=O)c1Cl`, the AC50 was 74.9 µM (active).

On to `CC(C)[C@H](C(=O)O[C@H](C#N)c1cccc(Oc2ccccc2)c1)c1ccc(Cl)cc1`, for which the AC50 is 23.2 µM (active).

For the compound `COc1ccc(C(=CC(=O)N2CCOCC2)c2ccc(Cl)cc2)cc1OC`, the call was inactive.

In the case of `CCOP(=O)(NC(C)C)Oc1ccc(SC)c(C)c1` (stereo not given), the compound was classed as inactive.

For the compound `CSc1nc(NC(C)C)nc(NC(C)C)n1`, the AC50 is 3.25 µM (active).

For the compound `CC1(C(=O)Nc2ccc(O)c(Cl)c2Cl)CCCCC1`, the compound was called inactive.

As for `CCNc1nc(Cl)nc(NC(C)(C)C#N)n1`, the call was inactive.

On to `CNC(=O)ON=C(C)SC`, for which the compound was called inactive.

As for `Nc1c(Cl)cc([N+](=O)[O-])cc1Cl`, the AC50 is 31.1 µM (active).

As to `CC(COc1ccc(Oc2ccccc2)cc1)Oc1ccccn1` (stereo not given), the outcome was inactive.

As for `C#CC(C)(C)NC(=O)c1cc(Cl)cc(Cl)c1`, the AC50 was 50 µM (active).

Consider `CCCSP(=O)(OCC)Oc1ccc(Br)cc1Cl` (stereo not given), for which the compound was classed as inactive.

Consider `FC(F)C(F)(F)OCC(Cn1cncn1)c1ccc(Cl)cc1Cl` (stereo not given), for which the outcome was inactive.

As for `C[Si](Cn1cncn1)(c1ccc(F)cc1)c1ccc(F)cc1`, the compound was called inactive.

In the case of `CCOP(=S)(OCC)Oc1cc(C)nc(C(C)C)n1`, the compound was called inactive.

With `CCCCN(CC)c1c([N+](=O)[O-])cc(C(F)(F)F)cc1[N+](=O)[O-]`, the compound was called inactive.

For the compound `C#CCC1=C(C)C(OC(=O)C2C(C=C(C)C)C2(C)C)CC1=O` (stereo not given), the call was inactive.

Turning to `CCOP(=S)(OCC)Oc1ccc([N+](=O)[O-])cc1`, the result was inactive.

On to `CCCSP(=O)(OCC)SCCC`, for which the outcome was inactive.

Take `Cc1ccn2nc(S(=O)(=O)Nc3c(F)cccc3F)nc2n1`: the result was inactive.
